The values that follow come from PubChem BioAssay AID602449 (Sanford-Burnham Center for Chemical Genomics, 2012).

In all, about 360,000 compounds went through this assay and about 5,000 (1.4%) were called active. Shown is part of a subset that was picked to be rich in actives. Values without a mark were called inactive.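 Rule for the calls: active = inhibition of 50% or more, scaled per plate between neutral and stimulator controls; inactive = the rest.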

This test can be described thus: blockers of Ca2+-induced mitochondrial swelling – biochemical, isolated mouse mitochondria, absorbance, primary screen (AID 602449).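 Note: 0% = DMSO wells given calcium and 100% = 1 mM EGTA wells.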 As to conditions: 30 min, at 10 µM, hits give high values.
One may read the inhibition as the drop in the measured response relative to a control, in per cent. Turning to `Cc1nc(N2CCN(c3ccccn3)CC2)c2c(C)c(C(=O)Nc3ccc(F)c(Cl)c3)sc2n1`, the inhibition was 16.7%.
As for `O=C(NCCNc1ccc([N+](=O)[O-])cc1)c1cccc2c(Br)cccc12`, the inhibition is 77.6% (active).
For the compound `Cc1ccc(-n2cc(CN(C)Cc3nccn3C)c(-c3cccc(C)c3)n2)cc1`, the inhibition was 0.5%.
The result for `CC1CCN(C(=O)c2ccccc2NC(=O)Cc2ccccc2)CC1` reads 2%; that for `COc1cc(N2CCCC2)c(OC)cc1/C=C(/C#N)c1cccc(Br)c1`, 1.4%; that for `O=C(c1ccc2c(c1)OCCO2)C1CCN(S(=O)(=O)c2cccc(F)c2)CC1`, -4.7%.
As for `O=C1[C@@H]2C(c3cccnc3)=NO[C@@H]2C(=O)N1c1ccc(Cl)cc1Cl`, the inhibition is 2.7%.
As to `CC1(C(=O)NNC(=S)NCC2CCCO2)CC1(Cl)Cl` (configuration not stated), the inhibition was -1.4%.
With `CN(C(=O)Nc1ccc(Cl)cc1)n1cnc2ccccc2c1=O`, the inhibition was 55.1% (active).
Turning to `CC1(c2ccc3ccccc3c2)NC(=O)N(CC(N)=O)C1=O` (configuration not stated), the inhibition is 1%.
In the case of `O=C1c2ccccc2S(=O)(=O)N1Cc1c(F)cccc1Cl`, the inhibition is -0.3%.
For the compound `CCc1noc(C)c1C(=O)Oc1ccc(N(C)S(=O)(=O)c2ccc(C)c(C)c2)cc1`, the inhibition is 0.2%.
For `CN(C)Cc1ccc(F)cc1Sc1cc(Cl)ccc1Cl`, the inhibition was 59% (active).
As to `Cc1onc(-c2ccccc2)c1C(=O)N1CCN(S(=O)(=O)c2ccccc2C(F)(F)F)CC1`, the inhibition was 0.5%.
In the case of `O=S(=O)(Nc1ccc(O)c2ccccc12)c1ccc(OC(F)(F)F)cc1`, the inhibition was 34.9%.
In the case of `COc1ccc(/C=C2/S/C(=N/N=C3\CC4CCC3(C)C4(C)C)NC2=O)cc1` (configuration not stated), the inhibition was -1.3%.
The result for `Cc1cccc(NC(=S)Nc2ccc(Br)cc2)c1` reads 96.8% (active); that for `COC(=O)c1nc(NC(=O)c2ccc(F)cc2)n[nH]1`, 11.4%; that for `O=C(Nc1nnc(SCc2c(Cl)cccc2Cl)s1)C1CCCO1` (configuration not stated), -1.4%.
In the case of `O=C(Cc1ccccc1)N1CCN(S(=O)(=O)c2ccc([N+](=O)[O-])cc2)CC1`, the inhibition is -3.8%.
For `O=C1CSc2ccc(S(=O)(=O)NCc3ccccc3)cc2N1`, the inhibition is -1.3%.
The result for `CCCS(=O)(=O)NC(=O)C1(C)CCCN(C(=O)c2ccnc(Cl)c2)C1` (configuration not stated) reads -0.3%; that for `NC1=NC[C@@H](Cc2ccc(O)cc2)N1CC1CCCCC1`, 0.7%; that for `O=[N+]([O-])c1cc(Br)c(O)c(/C=N/Nc2nc3ccccc3s2)c1`, 82.3% (active).
The result for `Brc1ccccc1/C=N/Nc1nc2ccccc2o1` reads 1.1%; that for `CCOC(=O)C1CSC(CC(=O)Nc2ccc(OCC)cc2)C(=O)N1` (configuration not stated), 3.6%.
As to `O=C(CSc1ccccc1)Nc1nnc(/C=C/c2ccccc2)s1`, the inhibition is 2.2%.
For the compound `O=C(C1CCC1)N1CCc2cc(S(=O)(=O)NCc3cccnc3)ccc21`, the inhibition was -1.1%.
On to `Brc1ccc(CSc2ccc(-c3ccco3)nn2)cc1`, for which the inhibition is 57.6% (active).
Consider `CN(C)CCN=c1cc(-c2ccccc2)oc2ccc(Cl)cc12`, for which the inhibition is 3%.
Take `O=C(NCCNc1ccc([N+](=O)[O-])cc1Cl)c1ccccc1F`: the inhibition is 1%.
For the compound `O=C(NC1C2CC3CC(C2)CC1C3)c1ccc(N2CCNCC2)c([N+](=O)[O-])c1` (configuration not stated), the inhibition was -2.4%.
On to `COc1cc(NC(=O)Nc2ccc(C)cc2)cc([N+](=O)[O-])c1`, for which the inhibition was 104% (active).
For the compound `Cc1cc(Cl)ccc1NC(=S)NCCCN1CCCC1=O`, the inhibition was 0.5%.
As for `CN(Cc1cnccn1)C(=O)c1cc(COc2cccc(C(F)(F)F)c2)on1`, the inhibition is 0%.
`FC(F)(F)c1cccc(NC(=S)Nc2cccc(Cl)c2)c1`: the inhibition is 97.6% (active).
The result for `N#CCCN(C(=O)Nc1ccc(Cl)c(Cl)c1)C1CCCCC1` reads 20.5%; that for `CCC(C(=O)NC(C)(C)C)n1c(-c2ccccc2)nc2ccccc21` (configuration not stated), 1.2%.
The result for `S=C(Nc1cccc(Br)c1)N1CCn2cccc2C1c1cccnc1` (configuration not stated) reads 63.5% (active); that for `CNS(=O)(=O)c1ccc(NC(=O)Nc2ccc3c(c2)OCO3)cc1`, 0.6%.
To `CNC(=O)Nc1cc(C(C)(C)C)no1` belongs -2.3%; to `O=C1CCC(C(=O)N2CCCCO2)CN1Cc1cccc(C(F)(F)F)c1` (configuration not stated), 0.5%.
As for `Cc1nc2nc(SCC(=O)Nc3cccc(F)c3)[nH]c2cc1Br`, the inhibition was 63.9% (active).
Regarding `COc1ccc(CN2CCOC2=O)cc1OC`, the inhibition was 0.9%.
With `Cc1ccc(C(=O)OCC(=O)NC2CCCCCCC2)cc1C`, the inhibition is -1.2%.
As to `O=C(Nc1cccc(-c2cccc(Cl)c2)c1)C1CCN(C2CCC2)CC1`, the inhibition was 65.4% (active).
With `CC(CNc1ccc([N+](=O)[O-])cc1)NC(=O)c1ccccc1Br` (configuration not stated), the inhibition was 0%.
As to `COc1ccc(CC(=O)Nc2ccccc2NC(=O)c2ccco2)cc1OC`, the inhibition was 2.5%.
As for `CCOC(=O)c1nnn2c3ccccc3c(=O)n(C)c12`, the inhibition is 1.2%.
In the case of `O=C(CNCCC1=CCCCC1)Nc1ccccc1N1CCCCCC1`, the inhibition was 11.6%.
To `Cc1cccc(NC(=S)Nc2ccc(Cl)c(Cl)c2)c1` belongs 101% (active); to `COc1cc(CNCc2cccs2)cc(Br)c1OC`, -0.5%; to `Cc1ccc(C)c(NC(=O)COC(=O)Cn2c(C)csc2=O)c1`, -0.7%.
For `O=C(COc1ccc(NC(=O)c2ccccc2[N+](=O)[O-])cc1)c1ccc(F)cc1`, the inhibition was -1.1%.
Regarding `CCN=c1sc(C(=O)Nc2ccccc2)c(C)n1CC`, the inhibition was 4.6%.
`CN(CCc1ccccc1)C(=O)c1cccc(NC(=O)Cc2cccc(NC(=O)C3CCCN(C(=O)CCc4ccccc4)C3)c2)c1` (configuration not stated): the inhibition was -0.3%.
With `CC1(C(=O)NS(=O)(=O)c2cccs2)CCN1C(=O)Cc1ccc(-c2ccccc2)cc1` (configuration not stated), the inhibition is 1.6%.
On to `CSc1ccc(/C=C2\NC(=O)NC2=O)cc1`, for which the inhibition is 0.6%.
Consider `O=C(Nc1nnc(C2COc3ccccc3O2)o1)c1ccc(F)cc1` (configuration not stated), for which the inhibition was -3%.
As for `CN(C)c1nc2n(c(=O)n1)CCO2`, the inhibition was -0.8%.
To `Cc1c(Cl)cccc1NC(=O)NCCCN1CCCC1=O` belongs -0.1%; to `Cc1ccc(-c2csc(NC(=O)C3=COCCO3)n2)cc1C`, 4.6%.
